Measured values as given in PubChem BioAssay AID686979 (National Center for Advancing Translational Sciences (NCATS), 2013).
The whole screen tested about 420,000 compounds, of which about 50,000 (12%) were called active. Inconclusive results (about 26%) are left out. The sample as a whole holds a higher share of actives than the screen did. Unmarked numbers belong to inactive results. Calls come from the whole dose curve; as a rule, active = well fitted inhibition curve with a large enough effect; inconclusive = small, poorly fitted or top-dose-only effect; inactive = flat fitted curve, though single readings scatter.

Assay: qHTS for Inhibitors of human tyrosyl-DNA phosphodiesterase 1 (TDP1): qHTS in cells in presence of CPT; note: nearly all actives have a fitted effect of over 55% in size
Conditions: chicken DT40 Tdp1-/-;hTDP1 cells + 20 nM CPT, ATP luminescence, 48 h; series mostly up to 46.2 µM; activity change, negative = growth inhibition: at the top concentration
Method in brief: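 Cell growth measured by CellTiter-Glo luminescence after a minimum 48 h, 37 C compound exposure with 20 nM CPT in Tdp1-knockout DT40 cells stably expressing hTDP1, seeded 400/well; qHTS titration format.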
% is set by controls: 0 for no effect and ±100 for the full control effect; potency is the fitted concentration of half-maximal effect.

SMILES | activity change, negative = growth inhibition [%] | Potency
CCN(C(=O)Cc1c(C(=O)O)n(CC)c2ccccc12)c1ccccc1C | 9.41 | –
CC1(C(=O)NS(=O)(=O)c2ccccc2)CCN1C(=O)C/C=C/c1ccccc1 (stereo unspecified) | -13.3 | –
O=C1CC2(CCCC2)C(=O)N1CN1CCN(S(=O)(=O)c2ccc(F)cc2F)CC1 | 2.4 | –
O=S(=O)(Cc1nnnn1-c1ccccc1)c1ccccc1 | 1.76 | –
CCOC(=O)CC(=O)CSc1nc(-c2ccccc2)cc(-c2ccc(Cl)cc2)c1C#N | -0.328 | –
C/C(=N\NC(=O)CSc1nc2ccccc2c(=O)n1-c1ccccc1C)c1cccs1 | – | 23.1 µM (active)
COc1ccccc1OCC(=O)Nc1c2c(nn1-c1ccc(F)cc1)CS(=O)(=O)C2 | -5.24 | –
COc1ccc(/C=C/c2c(-c3cccc(C)c3)oc3ccc(-c4ccc5c(c4)OCO5)cc23)cc1 | -16.4 | –
Cc1cc(S(=O)(=O)Nc2ccc(C(=O)NCC(c3ccco3)N3CCCC3)cc2)ccc1F (stereo unspecified) | -19.1 | –
COc1cc(Cl)c(NC(=O)CC(C)S(=O)(=O)c2cc3c(cc2C)NC(=O)CO3)c(OC)c1 (stereo unspecified) | -13.4 | –
COC(=O)CSC1=C(C#N)C(c2ccccc2OC)C(C(=O)OC)C(=O)N1 (stereo unspecified) | 11.7 | –
Cc1nn(CCOc2ccccc2)c(=O)n1-c1ccccc1F | -4.12 | –
CCCCn1nc(C(=O)N2CCc3ccccc32)c2ccccc2c1=O | – | 18.4 µM (active)
CC(=O)N1N=C(c2ccccc2)OC1c1cccnc1 (stereo unspecified) | -0.38 | –
O=C(N/N=C/c1ccc2c(c1)OCO2)c1ccc(Cn2cc([N+](=O)[O-])cn2)o1 | 0.995 | –
Cn1cccc1C(=O)OCC(=O)NCCc1ccccc1 | 6.72 | –
COc1ccc(C(=O)NC2CC(C)(C)NC(C)(C)C2)cc1OC | 1.23 | –
Cc1ccc(S(=O)(=O)c2cn(Cc3ccccc3)c3cc(N4CCCC4)c(F)cc3c2=O)c(C)c1 | – | 20.6 µM (active)
CCN(CC)c1ccc(C(=O)N/N=C/c2ccc(N3CCOCC3)cc2)cc1 | 1.61 | –
COc1ccc(NS(=O)(=O)c2ccc(N3CCOCC3)c(NC(=O)/C=C/C(=O)O)c2)cc1 | -24.2 | –
CC1C(=O)C(C)C(c2ccc(O)cc2)NC1c1ccc(O)cc1 (stereo unspecified) | -17.5 | –
COc1ccc(C(=O)CSc2nccc(=O)[nH]2)cc1 | -10.5 | –
COc1ccc(NC(=O)CCCN2C(=O)CCn3nc(-c4cn(C)c5ccccc45)cc32)cc1OC | – | 18.4 µM (active)
O=C(CCNC(=O)c1ccc([N+](=O)[O-])cc1)NC1CCCCC1 | -24.5 | –

SMILES | activity change, negative = growth inhibition [%] | Potency
Cc1ccc(/C=N/NC(=O)CN2CCN(Cc3ccccc3)CC2)s1 | 11.8 | –
Cn1c(N2CCOCC2)c(C=O)c2ccccc21 | -11.8 | –
O=C(Nc1nnc(SCc2ccc(Cl)cc2Cl)s1)C1COc2ccccc2O1 (stereo unspecified) | -17.7 | –
CC(C)COc1ccc(C(=O)NNC(=O)CCC(=O)c2cccs2)cc1 | -2.08 | –
COc1ccc(C2/C(=C(/O)c3ccccc3)C(=O)C(=O)N2C)c(OC)c1 (stereo unspecified) | 0.256 | –
CC1(C(=O)NS(=O)(=O)Cc2cccc(Cl)c2)CCN1C(=O)Cc1ccc(Cl)cc1Cl (stereo unspecified) | -18.1 | –
Cc1ccc(-c2nn(CC(C)(C)C)c3ncnc(N)c23)cc1 | – | 6.68 µM (active)
Cc1c(C)n(Cc2ccc(Cl)cc2)c2ccc(C(=O)NCCCN3CCOCC3)cc12 | – | 23.1 µM (active)
CCOC(=O)C1=C(CSc2nccn2C)NC(=O)NC1c1ccc(OC)cc1 (stereo unspecified) | -2.12 | –
C=CCn1c(=O)c(C(=O)Nc2ncccc2O)c(O)c2ccccc21 | 20.6 | –
Oc1ccc2c(c1)OCC1c3cc4c(cc3OC21)OCO4 (stereo unspecified) | 6.48 | –
COc1ccccc1NC(=O)c1c(Br)cnn1C | -14.9 | –
O=C(Cc1cccc2ccccc12)NCCC1=CCCCC1 | -28.8 | –
O=C(COc1ccc(Cl)cc1[N+](=O)[O-])N1CCCCC1 | -12.8 | –
Cc1cc(C)c(S(=O)(=O)N(C)CC(=O)NCC2CCCO2)c(C)c1 (stereo unspecified) | -8.5 | –
C=CCCC(=O)Nc1nc(C)c(-c2csc(Nc3ccc(Cl)cc3)n2)s1 | – | 11.6 µM (active)
COc1ccccc1OCCC(=O)OCC(=O)NCc1ccccc1 | -3.12 | –
O=C(COC(=O)CNC(=O)C1CCCCC1)NCc1ccccc1 | 15.2 | –
CCc1ccc(C2CC(=O)c3c([nH]c(C(=O)OCc4ccc(C)cc4)c3C)C2)cc1 (stereo unspecified) | – | 6.51 µM (active)
CC(C)(C)S(=O)(=O)N1Cc2cc(CO)cc(CCO)c2[C@H]1CCO | -2.54 | –
Cc1[nH]c2ccccc2c1C(=O)C(=O)NCc1nnnn1-c1cccc(F)c1 | -21.2 | –
COC(=O)c1ccc([C@@H](O)[C@H](C)C(=O)CC(=O)OC(C)(C)C)cc1 | 4.03 | –
COC(=O)c1c(NC(=O)c2cc(=O)c3c(C)cc(C)cc3o2)sc2c1CCCC2 | 6.35 | –
CC(=O)N1CCN(CC(=O)Nc2ccc(C)c(F)c2)CC1 | -19.2 | –

SMILES | activity change, negative = growth inhibition [%] | Potency
S=C(Nc1ccc2c(c1)OCO2)N1CCCC1 | -4.45 | –
O=C(NCCc1ccccc1)C(=O)NCC(c1ccco1)S(=O)(=O)c1ccccc1 (stereo unspecified) | -27.8 | –
CC(=O)c1ccc(NS(=O)(=O)c2ccc(-c3cc(C)no3)s2)cc1 | -24.3 | –
Cc1cccc2c(=O)cc(CSc3ccccc3NC(=O)C(C)C)[nH]c12 | -5.53 | –
CC1CN(C2CCCCC2)c2nc3c(c(=O)n(C)c(=O)n3C)n2C1 (stereo unspecified) | -29.8 | –
COc1ccc(-c2[nH]ncc2CN(C)Cc2c(C)n[nH]c2C)c(OC)c1 | 2.49 | –
Cc1ccc2[nH]c(=O)c(CN(CCCN(C)C)C(=O)Nc3cccc(Cl)c3)cc2c1 | – | 20.6 µM (active)
Cc1nc2ccc(N)nc2nc1C | 1.9 | –
CCOC(=O)N1CCN(S(=O)(=O)c2ccc3c(c2)C(C)C(=O)N3)CC1 (stereo unspecified) | 4.3 | –
Cc1ccc(-n2cnc3ncnc(-c4ccccc4)c32)cc1 | 24.9 | –
CC(C)[C@@H](NC(=O)OC(C)(C)C)C(=O)NCC1CCC(C(=O)N[C@@H](Cc2ccccc2)C(=O)O)CC1 (stereo partly specified) | 5.99 | –
CCOC(=O)c1sc(=S)n(-c2cccc(OC)c2)c1N | – | 35.5 µM (active)
Cc1cccc(NC(=O)c2cc(S(=O)(=O)N3CCC4(CC3)OCCO4)ccc2F)c1 | 3.62 | –
COc1cccc(N2CC(NC(=O)/C=C\c3ccccc3)CC2=O)c1 (stereo unspecified) | -23.1 | –
O=C(O)c1ccccc1OCc1ccccc1Cl | -16.6 | –
Cc1cc(NC(=O)CN2C(=O)NC(CC(C)C)C2=O)no1 (stereo unspecified) | 1.11 | –
CC(C)[C@@H]1NC(=O)[C@H](Cc2ccccc2)NC(=O)[C@@H](CC(=O)O)NC(=O)CNC(=O)[C@H](CCCNC(=N)N)NC1=O | 0.634 | –
OC[C@@H]1CN(C2CCCC2)C[C@H](n2cnc3c(NC4CCC4)ncnc32)O1 | -0.382 | –
O=C(COC(=O)c1ccccc1SCC(=O)NC1CCCCC1)NC1CCCCC1 | 3.2 | –
O=C(Nn1cnnc1)c1cc(Cl)ccc1Cl | -9.38 | –
Cc1noc(C)c1C(=O)N1CCC1(C)C(=O)NS(=O)(=O)c1ccc(C#N)cc1 (stereo unspecified) | 10.7 | –
COc1ccc2c(c1)c(=Cc1ccc(N(C)C)cc1)c1cc(-c3ccccc3)[n+](C)n12 | – | 0.92 µM (active)
Cc1ccc2nc(NC(=O)C3CCN(S(=O)(=O)c4ccc5c(c4)oc(=O)n5C)CC3)sc2c1 | – | 5.8 µM (active)
